Screens deposited in PubChem BioAssay by National Center for Advancing Translational Sciences (NCATS).
Integrin act MD: qHTS for Activators of Integrin-Mediated Alleviation for Muscular Dystrophy | alpha7betagal myoblasts, beta-gal FDG fluorescence, 48 h | Potency, µM (highest dose often 38.3 µM), actives largely listed as activators | actives 0.064% (n = 350,000); also: nearly all actives have a fitted effect of over 60% in size
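Alpha7betagal+/- myoblasts (passage 13) were plated 16-24 hr, then exposed to compounds (1:260 dilution of DMSO stock) for 48 hours at 37C. After MPER lysis, β-galactosidase reporter activity was read as FDG fluorescence (ex 480/em 540) after 30 minutes.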
Giardia kill: Small Molecules that selectively kill Giardia lamblia: qHTS; activity change, % at 7.66 µM, hits read low; actives 0.15% (n = 340,000); AID 540267, 2011; Giardia lamblia trophozoite viability; in the data active = activity change below about -80%; inconclusive = between about -30% and that limit;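 also: parasites exposed to compound for two days anaerobically before the ATP read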
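Each well holds 100 Giardia trophozoites and compound. After two days (48 hrs) at 37 deg C in anaerobic conditions, ATP is quantified by luminescence.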
RORg inh: qHTS for inhibitors of ROR gamma transcriptional activity; Drosophila S2 Gal4-RORgamma UAS-luciferase reporter, 20 h; Potency, µM (titrated, usually from 53.6 µM), usual class: inhibitors; actives 5.4% (n = 310,000); also: nearly all actives have a fitted effect of over 60% in size
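Schneider cells (Drosophila), stable Gal4 DBD–ROR gamma + UAS-luc; 1 hr cmpd preincubation; Cu2+ induction 700 uM final; 20 hr ambient; luminescence.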
Gal4-VP16 FLuc: VP16 counterscreen qHTS for inhibitors of ROR gamma transcriptional activity | Drosophila S2 Gal4-VP16 UAS-luciferase, luminescence, 20 h | Potency, µM (doses to about 53.6 µM), most hits filed as inhibitors | actives 3.5% (n = 310,000) | AID 2546, 2010;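 also: Gal4-VP16 expression switched on by copper sulfate through the metallothionein promoter; nearly all actives have a fitted effect of over 50% in size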
ERG-DNA inh: qHTS for Small Molecule Inhibitors of the ERG Ets/DNA interaction; fluorescence polarization, His-ERG Ets domain / labelled DNA; actives 0.028% (n = 370,000); Potency, µM (titrated, usually from 76.9 µM), actives largely listed as inhibitors; AID 624246, 2012; active = well fitted inhibition curve with a large enough effect in the polarisation, with a control signal flat; inconclusive = small, poorly fitted or top-dose-only effect, or effect the other way, or a change in a side signal; inactive = no such curve, though single readings can be large or run the other way; the % refers to the polarisation;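 also: polarization taken with two DNA probes labelled with fluorescein and Texas red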
Target sequence (P11308 whole entry, looked up, the tested form may be a part): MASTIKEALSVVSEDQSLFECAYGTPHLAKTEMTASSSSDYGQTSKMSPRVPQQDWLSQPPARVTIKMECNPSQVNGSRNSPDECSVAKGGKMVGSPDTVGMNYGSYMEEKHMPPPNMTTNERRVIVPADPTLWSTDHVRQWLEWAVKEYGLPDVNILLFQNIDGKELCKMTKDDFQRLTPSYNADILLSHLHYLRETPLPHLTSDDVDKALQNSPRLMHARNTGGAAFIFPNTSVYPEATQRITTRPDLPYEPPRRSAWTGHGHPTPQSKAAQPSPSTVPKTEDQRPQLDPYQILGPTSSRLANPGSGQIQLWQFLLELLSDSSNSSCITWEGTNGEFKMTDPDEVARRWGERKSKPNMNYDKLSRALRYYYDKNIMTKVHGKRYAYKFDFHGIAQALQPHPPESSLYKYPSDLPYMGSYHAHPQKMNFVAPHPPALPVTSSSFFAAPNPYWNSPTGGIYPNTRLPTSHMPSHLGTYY
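His-tagged ERG Ets domain (1 uM in the protein solution; 300mM KCl, 50mM Tris-HCl, 1mM EDTA, 1mM DTT, pH 7.5) received compound, then a probe mix of 5 nM fluorescein-DNA and 100nM Texas-615-DNA. Fluorescence polarization was read for both dyes.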
A number is an active result; 0 = inactive; ? = inconclusive; - = no result given; [ ] = another dose, or the depositor's remark. Many of the other results were omitted from the sample, so hits are more common in it than they were. Unless noted, calls follow the shape of the dose curve; as a rule, active = well fitted curve in the direction sought with a large enough effect; inconclusive = small, poorly fitted or top-dose-only effect, or another doubt; inactive = no such curve, though single readings can be large; an effect the other way counts as inactive or inconclusive.

SMILES	Integrin act MD	Giardia kill	RORg inh	Gal4-VP16 FLuc	ERG-DNA inh
O=C(Nc1ccccc1C(=O)N/N=C/c1ccco1)c1ccccc1	0	0	7.9µM	?	0
CC[C@H](C)[C@H](NC(=O)[C@@H]1CCCN1C(=O)[C@H](Cc1cnc[nH]1)NC(=O)[C@@H](NC(=O)[C@H](Cc1ccc(O)cc1)NC(=O)[C@@H](NC(=O)[C@H](CCCN=C(N)N)NC(=O)CNC)C(C)C)[C@@H](C)CC)C(=O)O	-	-	0	0	-
Cn1c(/C(C#N)=C(\O)c2ccc(S(=O)(=O)N3CCCCC3)cc2)nc2ccccc21	0	0	4.47µM	10µM	0
CC(C)N1CCc2c(sc(NC(=S)NC(=O)c3ccccc3)c2C#N)C1	0	0	?	?	0
Cc1cc(C)nc(SSc2nc(C)cc(C)n2)n1	0	0	5.6µM	6.3µM	0
O=C(Nc1ncnc2sc3c(c12)CCCC3)c1ccncc1	0	0	?	11µM	0
S=C(Nc1ccc(Br)cc1)N1CCN(c2ccccn2)CC1	0	0	11.2µM	?	0
CC(NC(=O)c1ccc(F)cc1)c1nc2ccccc2n1Cc1ccccc1F (centres undefined)	0	0	18µM	0	0
C[C@H](NC(=O)c1nc[nH]c1C(=O)NCC(=O)OCc1ccccc1)C(=O)OCc1ccccc1	0	0	?	0	0
CCSc1nnc(NC(=O)C2CSC3(C)CCC(=O)N23)s1 (centres undefined)	0	0	-	-	0
O=C(N/N=C\c1ccccn1)C1COc2cc3ccccc3cc2O1 (centres undefined)	0	0	4.47µM	?	0
CCOc1cccc(C(=O)Nc2ccc(N3CCN(S(C)(=O)=O)CC3)cc2)c1	0	0	0	0	0
Cc1cc2cc(CNC(=O)c3ccc(S(=O)(=O)N4CCOCC4)cc3)ccc2n1C	0	0	0	0	28µM
O=C(CCCN1C(=O)/C(=C/c2cccc(Br)c2)SC1=S)NCCCN1CCOCC1	0	0	10µM	0	0
Cc1cccc(NC(=S)NNC(=O)c2ccc3c(c2)OCO3)c1	0	?	0	?	0
CCOc1ccc(CCNC(=O)C2CCCN(c3nnc(C)c4c(C)n(-c5ccccc5)nc34)C2)cc1 (centres undefined)	-	-	-	-	0
Cc1ccc2nc(NC(=O)CSCC(=O)OCC(=O)c3ccccc3)sc2c1	0	0	5.01µM	2.24µM	0
CC(=O)c1ccc(OCc2ccc(Oc3c(Cl)cccc3[N+](=O)[O-])cc2)cc1	0	0	?	20µM	?
O=C(NCCc1ccccc1)/C(=C\c1ccccc1)NC(=O)c1ccco1	?	0	0	0	0
CN(C)CCCN(C(=O)CCc1ccccc1)c1nc2c(F)cccc2s1	0	0	0	0	0
Fc1ccc(Nc2cccc3nccnc23)cc1	0	0	0	?	0
O=C(COC(=O)CC(c1ccccc1)c1ccccc1)NCc1ccc(Cl)cc1	0	0	0	20µM	0
Cc1ccc(Cl)cc1-n1ncc2c(NNC(=O)c3ccco3)ncnc21	0	0	?	0	0
CCOc1ccc(-c2c(C(=O)N/N=C/c3ccc(C)o3)nnn2-c2nonc2N)cc1	?	0	5.62µM	10µM	0
CCCc1nc(SCC(=O)Nc2nnc(CC)s2)c2c(=O)n(C)c(=O)n(C)c2n1	0	0	0	5µM	0
SMILES	Integrin act MD	Giardia kill	RORg inh	Gal4-VP16 FLuc	ERG-DNA inh
O=C(Nc1ccc(N2CCCC2)c(Cl)c1)c1ccccc1[N+](=O)[O-]	0	0	0	0	0
O=C(NNc1ncnc2c1cnn2-c1cccc(Cl)c1)c1ccco1	0	0	5µM	7.1µM	0
COc1ccc(C2C(O)C(c3c[nH]c4ccccc34)=NN2C(=O)CCl)cc1 (centres undefined)	0	0	13µM	10µM	0
O=C(OCn1ncc(Br)c(Br)c1=O)c1ccc(F)cc1	0	0	?	0.63µM	0
Cc1c(C(C)C)c(=O)n(-c2ccc(S(=O)(=O)NCc3ccccc3)cc2)n1C	0	0	?	7.9µM	0
CC(=O)c1ccc(OCC(=O)c2cc(C)n(-c3ccc4c(c3)OCO4)c2C)cc1	0	0	?	10µM	0
CCn1c(NC(=O)/C=C/c2ccc(F)cc2)nc2ccccc21	0	0	1.26µM	?	0
COc1cc(C)c(NC(=S)Nc2cccc(Cl)c2)cc1OC	0	0	?	0	0
COc1cccc(/C=N/n2c(C3CCCCC3)n[nH]c2=S)c1O	0	0	10µM	13µM	0
Cc1cccc(Nc2c3c(nc4ccccc24)CCC3)c1	0	0	7.1µM	?	0
Cc1ccc(S(=O)(=O)c2nc(-c3ccco3)oc2SC(C)C)cc1	0	0	0	0	0
O=C(N/C(=C/c1cccc([N+](=O)[O-])c1)C(=O)N1CCCCCC1)c1cccs1	0	0	0	0	0
CCCCCn1nc(C)c(/C=N/NC(=O)c2ccoc2C)c1C	0	0	?	8.9µM	0
CN(C)C1CCc2[nH]c3ccc(NC(=O)c4ccc(F)cc4)cc3c2C1 (centres undefined)	-	-	0	0	-
CCOc1cccc2sc(Nc3nc4ccc(NC(C)=O)cc4s3)nc12	0	0	3.5µM	4µM	0
Cc1ccccc1OCC(=O)NNC(=O)c1ccoc1C	0	0	-	-	-
CC1(C)Cc2c(sc3nc(=S)[nH]c(N)c23)CO1	-	-	?	18µM	-
CC1CCN(C(=O)C2CCC(C)(C(=O)O)C2(C)C)CC1 (centres undefined)	0	0	0	0	0
CC1CN(S(=O)(=O)c2cc(C(=O)NCCC3=CCCCC3)ccc2Cl)CC(C)O1 (centres undefined)	0	0	-	-	0
Cc1ccc(C(=O)Nc2ccc(C(=O)N/N=C/c3ccccn3)cc2)cc1	0	0	?	?	0
O=C(N/N=C/c1ccccc1O)NC12CC3CC(CC(C3)C1)C2	0	0	?	16µM	0
C=CCn1c(SCC(=O)NC2CCCC2)nnc1-c1ccccn1	0	0	5.62µM	0	0
CC12CCC=CC1C(c1ccc3ccccc3c1C=Cc1ccccc1)N(Cc1ccccc1)C2=O (centres undefined)	-	0	0	0	-
O=C(c1cc(-c2ccc(Cl)cc2Cl)on1)N1CCCC1	0	0	8.91µM	10µM	0
Cn1ccnc1C(O)(c1nnc(-c2ccccc2)o1)C(F)(F)F (centres undefined)	0	0	7.1µM	?	0
SMILES	Integrin act MD	Giardia kill	RORg inh	Gal4-VP16 FLuc	ERG-DNA inh
O=C(Nc1cccc(C(F)(F)F)c1)/C(=C/c1ccco1)NC(=O)c1cccs1	0	0	0	0	0
Cc1cc(C)cc(NC(=O)C(OC(=O)c2ccc([N+](=O)[O-])o2)c2ccccc2)c1 (centres undefined)	0	0	?	0	0
CC(C)(C)C(=O)NC(=S)Nc1ccc(F)cc1	0	0	10µM	?	-
CO[C@H]1COC(=O)[C@H](C)NC(=O)[C@@H](C)COC(=O)[C@H]2CCCN2C(=O)C/C=C\[C@H]1C	-	-	0[10 µM]	0[10 µM]	-
O=C(N/N=C/c1ccc(-c2cccc([N+](=O)[O-])c2)o1)c1cccs1	0	0	10µM	?	0
CCn1c(SCC(O)c2ccccc2)nnc1-c1ccccc1 (centres undefined)	0	0	0	0	0
CC1=C(/C=C/C(C)=N\NC(=O)c2ccncc2)C(C)(C)CCC1	0	0	7.94µM	?	0
O=C1C2C(C(=O)N1c1ccccc1)N1CCCN1C2c1ccccc1 (centres undefined)	0	0	0	0	0
